How the values were obtained:
Conditions in all cases: concentration: 1 μM, replicates: in singlicate; n = 1
MRCKB = system: T1, MRCKB
T1 construct: gene CDC42BPB

MST1R = system: MST1R
MST1 = system: T2, MST1
T2 construct: gene STK4

MST2 = system: T3, MST2
T3 construct: gene STK3

MST3 = system: T4, MST3
T4 construct: gene STK24

MST4 = system: MST4
MTOR = system: MTOR
MUSK = system: MUSK
MYLK2 = system: MYLK2
MYLK4 = system: MYLK4
MYLK = system: MYLK
MYO3A = system: MYO3A
MYO3B = system: MYO3B
NDR1 = system: T5, NDR1
T5 construct: gene STK38

NDR2 = system: NDR2
NEK10 = system: NEK10
NEK11 = system: NEK11
NEK1 = system: NEK1
NEK2 = system: NEK2
NEK3 = system: NEK3
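Note: KINOMEscan kinase panel screen.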

| Compound | %Inh (MRCKB) [%] | %Inh (MST1R) [%] | %Inh (MST1) [%] | %Inh (MST2) [%] | %Inh (MST3) [%] | %Inh (MST4) [%] | %Inh (MTOR) [%] | %Inh (MUSK) [%] | %Inh (MYLK2) [%] | %Inh (MYLK4) [%] | %Inh (MYLK) [%] | %Inh (MYO3A) [%] | %Inh (MYO3B) [%] | %Inh (NDR1) [%] | %Inh (NDR2) [%] | %Inh (NEK10) [%] | %Inh (NEK11) [%] | %Inh (NEK1) [%] | %Inh (NEK2) [%] | %Inh (NEK3) [%] |
| --- | --- | --- | --- | --- | --- | --- | --- | --- | --- | --- | --- | --- | --- | --- | --- | --- | --- | --- | --- | --- |
| O=C(NCCNc1ccnc(Nc2ccc(F)cc2)n1)Nc1ccc2c(c1)OCO2 [GSK1379882] | 0 | 6 | 0 | 22 | 11 | 0 | 11 | 0 | 15 | 9 | 23 | 32 | 0 | 10 | 20 | 0 | 7 | 0 | 7 | 16 |
| COc1cccc(C2=C(N(C)c3ccccc3)C(=O)NC2=O)c1 [SB-334865] | 0 | 10 | 5 | 0 | 0 | 0 | 19 | 2 | 9 | 0 | 1 | 22 | 0 | 16 | 0 | 22 | 0 | 0 | 0 | 26 |
| CCCC(=O)Nc1n[nH]c2ncc(-c3cccc4ccccc34)cc12 [SB-642057] | 17 | 18 | 5 | 0 | 6 | 0 | 17 | 11 | 9 | 0 | 28 | 0 | 0 | 13 | 3 | 100 | 0 | 0 | 0 | 28 |
| COc1cc2ncn(-c3cc(OCc4ccncc4)c(C(N)=O)s3)c2cc1OC [GSK336313] | 0 | 34 | 0 | 0 | 0 | 0 | 28 | 93.6 | 21 | 36 | 44 | 10 | 0 | 0 | 0 | 0 | 0 | 31 | 10 | 0 |
| O=C(NCc1cccs1)c1cc(C(=O)c2c(Cl)cccc2Cl)c[nH]1 [GW823670] | 0 | 0 | 15 | 0 | 0 | 0 | 0 | 2 | 0 | 4 | 0 | 0 | 18 | 26 | 14 | 0 | 0 | 15 | 0 | 20 |
| CCc1nc(-c2cccc(C)c2)c(-c2ccncc2)s1 | 0 | 0 | 0 | 8 | 8 | 0 | 34 | 5 | 5 | 0 | 12 | 4 | 15 | 40 | 0 | 3 | 0 | 0 | 0 | 28 |
| COc1ccc(-c2coc3ccc(-c4nnc(SCc5cccc(C#N)c5)o4)cc23)cc1 | 0 | 33 | 15 | 13 | 25 | 0 | 0 | 18 | 7 | 0 | 6 | 20 | 49 | 7 | 0 | 0 | 0 | 0 | 5 | 7 |
| COc1cccc(-n2cnc3c(N)ncnc32)c1 [SKF-97416] | 0 | 5 | 0 | 0 | 6 | 28 | 19 | 5 | 6 | 26 | 31 | 8 | 20 | 28 | 12 | 18 | 35 | 0 | 0 | 21 |
| CN(C)c1cc(-c2ccc3c(N)n[nH]c3c2)nc(N)n1 [GSK2219329] | 0 | 18 | 1 | 0 | 5 | 0 | 1 | 0 | 9 | 0 | 0 | 11 | 0 | 17 | 0 | 0 | 0 | 0 | 0 | 0 |
| Nc1n[nH]c2ncc(-c3ccccc3)cc12 [SB-517081] | 0 | 41 | 0 | 0 | 0 | 0 | 7 | 28 | 15 | 61 | 39 | 20 | 0 | 27 | 0 | 24 | 0 | 0 | 27 | 21 |
| COc1cc2ncn(-c3cc(OCc4ccc(S(C)(=O)=O)cc4)c(C(N)=O)s3)c2cc1OC [GW869979] | 0 | 0 | 0 | 44 | 7 | 14 | 6 | 0 | 0 | 8 | 46 | 0 | 0 | 25 | 4 | 29 | 14 | 0 | 0 | 14 |
| COc1cc(Nc2ccnc3ccc(C(F)(F)F)cc23)cc(OC)c1OC [GW577382] | 6 | 34 | 13 | 5 | 4 | 0 | 21 | 8 | 4 | 10 | 0 | 12 | 10 | 13 | 1 | 10 | 0 | 0 | 0 | 3 |
| Fc1cccc(CSc2nnc(-c3ccc4c(c3)CCO4)o2)c1 | 0 | 35 | 3 | 0 | 0 | 0 | 36 | 0 | 11 | 0 | 2 | 0 | 0 | 16 | 22 | 0 | 0 | 0 | 1 | 19 |
| CCc1ccc(-c2ccc3c(c2)-c2nn(C)cc2S(=O)(=O)N3C)cc1 | 0 | 0 | 0 | 0 | 0 | 0 | 23 | 1 | 0 | 6 | 3 | 96.5 | 0 | 19 | 0 | 0 | 0 | 0 | 0 | 36 |
| Cc1nnc(-c2ccc(C)c(-c3ccc(C(=O)O)cc3)c2)o1 [GW608005] | 0 | 17 | 0 | 0 | 0 | 0 | 0 | 5 | 2 | 3 | 5 | 0 | 0 | 9 | 0 | 0 | 5 | 0 | 19 | 0 |
| Nc1n[nH]c2nnc(-c3ccccc3)c(-c3ccccc3)c12 [GW554060] | 0 | 40 | 0 | 0 | 0 | 0 | 12 | 20 | 0 | 1 | 16 | 0 | 0 | 9 | 10 | 9 | 5 | 0 | 0 | 4 |
| Cn1c(=O)c(F)c(Nc2ccc(I)cc2F)c2c(=O)n(OC[C@H](O)CO)cnc21 | 0 | 0 | 19 | 0 | 0 | 0 | 0 | 8 | 1 | 0 | 22 | 0 | 28 | 7 | 3 | 0 | 0 | 0 | 14 | 35 |
| COC(=O)c1c(-c2ccccc2)c2cc(Br)ccc2c(=O)n1Cc1ccc(S(C)(=O)=O)cc1 | 0 | 43 | 10 | 32 | 5 | 0 | 28 | 7 | 0 | 2 | 20 | 26 | 0 | 7 | 19 | 0 | 0 | 0 | 10 | 21 |
| O=C(Nc1n[nH]c2nc(-c3ccccc3)c(Br)cc12)C1CC1 [SB-708998] | 0 | 100 | 18 | 7 | 0 | 0 | 16 | 0 | 95.7 | 0 | 7 | 0 | 13 | 18 | 0 | 4 | 0 | 0 | 15 | 0 |
| COc1cc2nccc(Nc3cccc(Oc4ccccc4)c3)c2cc1OC.Cl [GW284543] | 0 | 18 | 1 | 47 | 0 | 0 | 15 | 6 | 0 | 0 | 0 | 0 | 36 | 8 | 0 | 0 | 19 | 0 | 0 | 0 |
| Cc1cccc(-c2nc(Nc3ccc4c(cnn4C)c3)c3ccccc3n2)n1 [GW876731] | 34 | 0 | 0 | 0 | 0 | 9 | 0 | 2 | 0 | 33 | 0 | 0 | 0 | 17 | 68 | 0 | 46 | 0 | 14 | 0 |
| COc1ccc(Nc2nccc(N3CCC(NS(=O)(=O)c4ccc(NC(C)=O)cc4)C3)n2)cc1 (centres unmarked) [GSK1379729] | 15 | 25 | 7 | 0 | 0 | 9 | 43 | 18 | 29 | 1 | 15 | 8 | 2 | 10 | 0 | 0 | 1 | 0 | 8 | 7 |
